Common to all, as to experiment: PBM; 200 nM protein, PBS
Common to all, as to conditions: dsDNA, one strand shown

In experiment [1] the target is HOXD13 (Homo sapiens, UniProt P35453 263-343, T313R).
Experiment [2] deals with HOXD13 (Homo sapiens, UniProt P35453 263-343).
For experiment [3], the target named is HOXD13 (Homo sapiens, UniProt P35453 263-343, T313A).
Experiment [4] has as its target VAX1 (Homo sapiens, UniProt Q5SQQ9 86-172).
The target of experiment [5] is VAX1 (Homo sapiens, UniProt Q5SQQ9 86-172, T142I).
Chain of VAX1 (Homo sapiens, UniProt Q5SQQ9 86-172, T142I) (Q5SQQ9 86-172 T142I): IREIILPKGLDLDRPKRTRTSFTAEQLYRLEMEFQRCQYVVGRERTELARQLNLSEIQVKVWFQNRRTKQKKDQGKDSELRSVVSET
Experiment [6] concerns the target VAX1 (Homo sapiens, UniProt Q5SQQ9 86-172, K157R).

Chain of HOXD13 (Homo sapiens, UniProt P35453 263-343, T313R) (P35453 263-343 T313R): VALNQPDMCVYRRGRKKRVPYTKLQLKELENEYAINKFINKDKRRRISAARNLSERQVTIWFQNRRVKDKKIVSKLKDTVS
Chain of HOXD13 (Homo sapiens, UniProt P35453 263-343) (P35453 263-343): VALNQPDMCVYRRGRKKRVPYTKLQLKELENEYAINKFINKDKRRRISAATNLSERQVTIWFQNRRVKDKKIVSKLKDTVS
Chain of HOXD13 (Homo sapiens, UniProt P35453 263-343, T313A) (P35453 263-343 T313A): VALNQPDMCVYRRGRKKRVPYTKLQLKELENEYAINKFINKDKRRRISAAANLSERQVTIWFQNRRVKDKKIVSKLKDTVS
Chain of VAX1 (Homo sapiens, UniProt Q5SQQ9 86-172, K157R) (Q5SQQ9 86-172 K157R): as the sequence (Q5SQQ9 86-172 T142I) above, with I57T, K72R counted along it
Chain of VAX1 (Homo sapiens, UniProt Q5SQQ9 86-172) (Q5SQQ9 86-172): as the sequence (Q5SQQ9 86-172 T142I) above, with I57T counted along it

Turning to CCGCGCTC, the binding signal in experiment [1] is 9.52 upbm affinity estimate (log intensity, higher = more binding, comparable within an allelic series); in experiment [2], 9.5 upbm affinity estimate (log intensity, higher = more binding, comparable within an allelic series); in experiment [3] it was 9.47 upbm affinity estimate (log intensity, higher = more binding, comparable within an allelic series).
Take ACGGTCCC: the binding signal was 9.51 upbm affinity estimate (log intensity, higher = more binding, comparable within an allelic series) in experiment [1]; 9.34 upbm affinity estimate (log intensity, higher = more binding, comparable within an allelic series) in experiment [2]; 9.69 upbm affinity estimate (log intensity, higher = more binding, comparable within an allelic series) in experiment [3].
CCAGTAAA: the binding signal in experiment [1] is 10.4 upbm affinity estimate (log intensity, higher = more binding, comparable within an allelic series); in experiment [2], 11.5 upbm affinity estimate (log intensity, higher = more binding, comparable within an allelic series); in experiment [3] it was 11.2 upbm affinity estimate (log intensity, higher = more binding, comparable within an allelic series).
Take CGCCCGCG: the binding signal was 9.5 upbm affinity estimate (log intensity, higher = more binding, comparable within an allelic series) in experiment [1]; 9.42 upbm affinity estimate (log intensity, higher = more binding, comparable within an allelic series) in experiment [2]; 9.59 upbm affinity estimate (log intensity, higher = more binding, comparable within an allelic series) in experiment [3].
For the sequence ACCAGGGG, the binding signal in experiment [1] was 9.62 upbm affinity estimate (log intensity, higher = more binding, comparable within an allelic series); in experiment [2], 9.61 upbm affinity estimate (log intensity, higher = more binding, comparable within an allelic series); in experiment [3] it was 9.9 upbm affinity estimate (log intensity, higher = more binding, comparable within an allelic series).
In the case of CGCGATGC, the binding signal in experiment [1] is 9.5 upbm affinity estimate (log intensity, higher = more binding, comparable within an allelic series); in experiment [2], 9.5 upbm affinity estimate (log intensity, higher = more binding, comparable within an allelic series); in experiment [3], 9.65 upbm affinity estimate (log intensity, higher = more binding, comparable within an allelic series).
CCTCATAA: the binding signal in experiment [1] is 10.6 upbm affinity estimate (log intensity, higher = more binding, comparable within an allelic series); in experiment [2], 11.8 upbm affinity estimate (log intensity, higher = more binding, comparable within an allelic series); in experiment [3], 11.6 upbm affinity estimate (log intensity, higher = more binding, comparable within an allelic series).
GTTGTAAA: the binding signal is 10.6 upbm affinity estimate (log intensity, higher = more binding, comparable within an allelic series) in experiment [1]; 11.8 upbm affinity estimate (log intensity, higher = more binding, comparable within an allelic series) in experiment [2]; 11.7 upbm affinity estimate (log intensity, higher = more binding, comparable within an allelic series) in experiment [3].
Turning to CCCTGACC, the binding signal in experiment [1] was 9.5 upbm affinity estimate (log intensity, higher = more binding, comparable within an allelic series); in experiment [2], 9.5 upbm affinity estimate (log intensity, higher = more binding, comparable within an allelic series); in experiment [4] it was 7.22 upbm affinity estimate (log intensity, higher = more binding, comparable within an allelic series); in experiment [3], 9.64 upbm affinity estimate (log intensity, higher = more binding, comparable within an allelic series); in experiment [5], 7.35 upbm affinity estimate (log intensity, higher = more binding, comparable within an allelic series); in experiment [6] it was 7.27 upbm affinity estimate (log intensity, higher = more binding, comparable within an allelic series).
For CCAGTCCG, the binding signal in experiment [1] is 9.56 upbm affinity estimate (log intensity, higher = more binding, comparable within an allelic series); in experiment [2] it was 9.53 upbm affinity estimate (log intensity, higher = more binding, comparable within an allelic series); in experiment [3], 9.68 upbm affinity estimate (log intensity, higher = more binding, comparable within an allelic series).
As to GCACCGGA, the binding signal was 9.55 upbm affinity estimate (log intensity, higher = more binding, comparable within an allelic series) in experiment [1]; 9.43 upbm affinity estimate (log intensity, higher = more binding, comparable within an allelic series) in experiment [2]; 9.61 upbm affinity estimate (log intensity, higher = more binding, comparable within an allelic series) in experiment [3].
In the case of CCTCCGCC, the binding signal in experiment [1] was 9.44 upbm affinity estimate (log intensity, higher = more binding, comparable within an allelic series); in experiment [2], 9.44 upbm affinity estimate (log intensity, higher = more binding, comparable within an allelic series); in experiment [3] it was 9.54 upbm affinity estimate (log intensity, higher = more binding, comparable within an allelic series).
For the sequence CCTACCCC, the binding signal in experiment [1] was 9.51 upbm affinity estimate (log intensity, higher = more binding, comparable within an allelic series); in experiment [2] it was 9.51 upbm affinity estimate (log intensity, higher = more binding, comparable within an allelic series); in experiment [3] it was 9.59 upbm affinity estimate (log intensity, higher = more binding, comparable within an allelic series).
With AGGGGGGA, the binding signal in experiment [1] is 9.23 upbm affinity estimate (log intensity, higher = more binding, comparable within an allelic series); in experiment [2], 9.47 upbm affinity estimate (log intensity, higher = more binding, comparable within an allelic series); in experiment [3], 9.55 upbm affinity estimate (log intensity, higher = more binding, comparable within an allelic series).
Regarding GTTTATGA, the binding signal in experiment [1] was 10.9 upbm affinity estimate (log intensity, higher = more binding, comparable within an allelic series); in experiment [2], 12 upbm affinity estimate (log intensity, higher = more binding, comparable within an allelic series); in experiment [3] it was 11.8 upbm affinity estimate (log intensity, higher = more binding, comparable within an allelic series).
In the case of CTAGTAAA, the binding signal in experiment [1] was 10.8 upbm affinity estimate (log intensity, higher = more binding, comparable within an allelic series); in experiment [2], 11.9 upbm affinity estimate (log intensity, higher = more binding, comparable within an allelic series); in experiment [3], 11.8 upbm affinity estimate (log intensity, higher = more binding, comparable within an allelic series).
In the case of GAGCCCAC, the binding signal in experiment [1] was 9.49 upbm affinity estimate (log intensity, higher = more binding, comparable within an allelic series); in experiment [2], 9.6 upbm affinity estimate (log intensity, higher = more binding, comparable within an allelic series); in experiment [3] it was 9.72 upbm affinity estimate (log intensity, higher = more binding, comparable within an allelic series).
As for CCGGCCGC, the binding signal is 9.39 upbm affinity estimate (log intensity, higher = more binding, comparable within an allelic series) in experiment [1]; 9.4 upbm affinity estimate (log intensity, higher = more binding, comparable within an allelic series) in experiment [2]; 9.32 upbm affinity estimate (log intensity, higher = more binding, comparable within an allelic series) in experiment [3].
Turning to CGAAGGCG, the binding signal was 9.52 upbm affinity estimate (log intensity, higher = more binding, comparable within an allelic series) in experiment [1]; 9.45 upbm affinity estimate (log intensity, higher = more binding, comparable within an allelic series) in experiment [2]; 9.53 upbm affinity estimate (log intensity, higher = more binding, comparable within an allelic series) in experiment [3].
Consider ATAGCAAT, for which the binding signal in experiment [1] is 10.2 upbm affinity estimate (log intensity, higher = more binding, comparable within an allelic series); in experiment [2], 10.7 upbm affinity estimate (log intensity, higher = more binding, comparable within an allelic series).
In the case of GATACGAC, the binding signal was 9.91 upbm affinity estimate (log intensity, higher = more binding, comparable within an allelic series) in experiment [1] and 10.3 upbm affinity estimate (log intensity, higher = more binding, comparable within an allelic series) in experiment [2].
On to CTTGTAAA, for which the binding signal in experiment [1] is 10.9 upbm affinity estimate (log intensity, higher = more binding, comparable within an allelic series); in experiment [2] it was 12.3 upbm affinity estimate (log intensity, higher = more binding, comparable within an allelic series); in experiment [3], 11.9 upbm affinity estimate (log intensity, higher = more binding, comparable within an allelic series).
Turning to CAATAATC, the binding signal in experiment [1] was 10.2 upbm affinity estimate (log intensity, higher = more binding, comparable within an allelic series); in experiment [2] it was 11.2 upbm affinity estimate (log intensity, higher = more binding, comparable within an allelic series); in experiment [3], 11.1 upbm affinity estimate (log intensity, higher = more binding, comparable within an allelic series).
With CTTTACGA, the binding signal in experiment [1] was 10.5 upbm affinity estimate (log intensity, higher = more binding, comparable within an allelic series); in experiment [2], 11.8 upbm affinity estimate (log intensity, higher = more binding, comparable within an allelic series); in experiment [3], 11.5 upbm affinity estimate (log intensity, higher = more binding, comparable within an allelic series).
As to CCTATAAA, the binding signal in experiment [1] is 11.1 upbm affinity estimate (log intensity, higher = more binding, comparable within an allelic series); in experiment [2], 12.3 upbm affinity estimate (log intensity, higher = more binding, comparable within an allelic series); in experiment [3] it was 12.1 upbm affinity estimate (log intensity, higher = more binding, comparable within an allelic series).
For the sequence CCGGCCCA, the binding signal was 9.49 upbm affinity estimate (log intensity, higher = more binding, comparable within an allelic series) in experiment [1]; 9.55 upbm affinity estimate (log intensity, higher = more binding, comparable within an allelic series) in experiment [2]; 9.54 upbm affinity estimate (log intensity, higher = more binding, comparable within an allelic series) in experiment [3].

For the origin of these results see paper PMC11006913.
